Counter-ions that a name gives are not always drawn. ± gives the standard deviation of the averaged measurements. Whole data set: some 2,000 compounds, median “relative cell viability vs DMSO, compound + 0.2 uM CuET” near 1, cut for the lowest 2% near 0.25. The full list was thinned out, with the lowest values kept by preference.

This test concerns TE10. Description: relative cell viability vs DMSO, compound + 0.2 uM CuET (fraction); TE10 is an esophageal squamous carcinoma line; higher = less cytotoxic. Particulars: 2 µM; co-treatment: CuET (bis(diethyldithiocarbamate)copper) 0.2 uM; 48 h. As to the method:
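TE10 ESCC cells (1,000/well, 384-well plates) were treated with Selleck bioactive library compounds at 2 uM combined with 0.2 uM CuET (copper diethyldithiocarbamate) for 48 h. Viability was read by CellTiter-Glo and expressed relative to DMSO wells. Two technical replicates (A, B).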
Turning to `CCN1CCN(C(=O)Cc2ccc(Nc3ncc(F)c(Nc4ccc(C(=O)Nc5ccccc5Cl)cc4)n3)cc2)CC1` [Aurora A Inhibitor I], the relative cell viability came to 0.182 ± 0.01.

Take `NCC(O)c1ccc(O)cc1` (racemic) [(+,-)-Octopamine HCl]: the relative cell viability was 0.697 ± 0.56.

For the compound `CC(=O)OC12COC1CC(O)C1(C)C(=O)C(O)C3=C(C)C(O)CC(O)(C(OC(=O)c4ccccc4)C21)C3(C)C` (stereo not given) [10-Deacetylbaccatin-III], the relative cell viability was 0.849 ± 0.011.

As to `O=c1cccc2n1C[C@@H]1CNC[C@H]2C1` [Cytisine], the relative cell viability is 1.07 ± 0.033.

Consider `CC1=C(O)C(=O)C=C2C1=CC=C1[C@@]2(C)CC[C@@]2(C)[C@@H]3C[C@](C)(C(=O)O)CC[C@]3(C)CC[C@]12C` [Celastrol], for which the relative cell viability was found to be 0.154 ± 0.0064.

Consider `N#CC(C#N)=Cc1ccc(O)c(O)c1`, for which the relative cell viability was found to be 0.937 ± 0.14.

For the compound `CC(C)=CCC[C@]1(C)C=Cc2c(O)c3c(c(CC=C(C)C)c2O1)O[C@]12C(=C[C@@H]4C[C@H]1C(C)(C)O[C@@]2(C/C=C(/C)C(=O)O)C4=O)C3=O` [Gambogic Acid], the relative cell viability came out at 0.2853 ± 0.00092.

Take `C[C@@H]1CC[C@H]2[C@@H](C)C(=O)O[C@@H]3O[C@@]4(C)CC[C@@H]1[C@]32OO4` [Artemisinin]: the relative cell viability was 1.08 ± 0.11.

For the compound `C=C[C@H]1CN2CC[C@H]1C[C@H]2[C@H](O)c1ccnc2ccccc12` [Cinchonidine], the relative cell viability turned out to be 1.03 ± 0.057.

For `Cc1cc(C(=O)CN2CCCC2)c(C)n1-c1ccc(F)cc1`, the relative cell viability was determined as 0.959 ± 0.085.

These data come from the supplement of paper PMC10670038.
